The whole screen tested about 310,000 compounds, of which about 14,000 (4.5%) showed an effect of 50% or more. The effect is printed as a negative number. Only a selection was taken, and strong results are over-represented in it overall.
These compounds were tested against human ether-à-go-go-related gene (hERG) potassium channel (human, UniProt Q12809) (assay: primary screen, population patch clamp on CHO cells stably expressing hERG; higher = less effect of the substance).
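Further: peak tail current of the secondary pulse compared with the same well before compound.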

Sequence of human ether-à-go-go-related gene (hERG) potassium channel (Q12809 whole entry, looked up): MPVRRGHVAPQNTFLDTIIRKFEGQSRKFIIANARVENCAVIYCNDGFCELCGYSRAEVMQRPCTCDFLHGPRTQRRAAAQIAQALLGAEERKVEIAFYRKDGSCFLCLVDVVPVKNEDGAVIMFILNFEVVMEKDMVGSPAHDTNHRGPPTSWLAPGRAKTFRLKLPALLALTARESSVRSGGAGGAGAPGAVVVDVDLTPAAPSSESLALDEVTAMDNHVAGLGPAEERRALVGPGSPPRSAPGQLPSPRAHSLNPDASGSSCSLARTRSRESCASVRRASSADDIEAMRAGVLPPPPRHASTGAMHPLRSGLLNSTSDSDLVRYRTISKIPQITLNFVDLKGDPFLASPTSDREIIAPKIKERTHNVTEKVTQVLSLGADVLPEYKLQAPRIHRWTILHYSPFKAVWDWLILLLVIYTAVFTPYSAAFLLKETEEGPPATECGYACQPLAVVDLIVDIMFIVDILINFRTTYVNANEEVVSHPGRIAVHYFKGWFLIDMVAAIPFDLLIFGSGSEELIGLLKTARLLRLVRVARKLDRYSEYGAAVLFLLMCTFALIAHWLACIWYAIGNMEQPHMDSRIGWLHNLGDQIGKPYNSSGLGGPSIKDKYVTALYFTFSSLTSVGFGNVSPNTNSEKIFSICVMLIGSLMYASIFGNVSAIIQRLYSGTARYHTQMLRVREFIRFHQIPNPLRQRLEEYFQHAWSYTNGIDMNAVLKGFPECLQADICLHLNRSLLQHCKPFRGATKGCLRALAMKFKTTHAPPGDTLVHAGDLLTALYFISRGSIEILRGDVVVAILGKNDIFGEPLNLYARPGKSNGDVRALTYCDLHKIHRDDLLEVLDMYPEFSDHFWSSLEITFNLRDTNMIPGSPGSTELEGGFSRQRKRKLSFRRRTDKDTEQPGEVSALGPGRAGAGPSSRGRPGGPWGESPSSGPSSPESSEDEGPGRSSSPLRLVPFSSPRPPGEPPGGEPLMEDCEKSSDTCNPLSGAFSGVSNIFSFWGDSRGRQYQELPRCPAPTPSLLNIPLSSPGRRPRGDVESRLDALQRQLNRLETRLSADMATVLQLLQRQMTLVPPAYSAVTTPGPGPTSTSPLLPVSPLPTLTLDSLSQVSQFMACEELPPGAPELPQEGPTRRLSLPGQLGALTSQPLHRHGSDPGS

| Structure (SMILES) | hERG current change (%, negative = inhibition) at 10uM [%] |
| --- | --- |
| O=S(=O)(c1ccc(Cl)cc1)N1CCN2CCCC2C1 (centres unmarked) | -6.01 |
| CCOc1ccc(NC(=S)NC(=O)c2cncc(Br)c2)cc1 | 10.1 |
| O=C(NCCCN1CCCCCC1)c1cc2c(=O)oc3ccccc3c2s1 | -60.5 |
| CN1CCN(c2ccc([N+](=O)[O-])c3cccnc23)CC1 | -41.5 |
| COc1ccc(-c2cc(C(=O)N3CCN(C(=O)c4ccco4)CC3)[nH]n2)cc1 | -31.6 |
| O=C(NCCN1CCCC1)C1CCN(S(=O)(=O)N2CCC3(CC2)OCCO3)CC1 | 20.5 |
| CCn1nc(NC(=O)c2ccco2)c2cc3ccccc3nc21 | -0.887 |
| COc1ccc(NC(=O)C2CCC(=O)N2S(=O)(=O)c2ccc(C)cc2)c(OC)c1 (centres unmarked) | -11 |
| c1ccc(Nc2nc(N3CCCCC3)nc(N3CCCCC3)n2)cc1 | -4.68 |
| Cc1oc(-c2cccs2)nc1CN1CCC(c2ccccc2)CC1 | -66.5 |
| c1ccc(Cn2nnnc2C(c2cccnc2)N2CCN(C3CCCCC3)CC2)cc1 (centres unmarked) | -24.9 |
| COc1ccccc1NC(=O)COc1cc(Br)c(CNCCCN2CCOCC2)cc1OC | -54.6 |
| COc1ccccc1N1CCN(/N=C\C(Br)=C\c2ccccc2)CC1 | 10.2 |
| Cl.Fc1ccc(COc2cccc(CNCc3ccncc3)c2)cc1 | -40.6 |
| CN1CCN(C(=O)C2=C[C@H](c3coc4ccccc4c3=O)C[C@H](OCc3ccc(CO)cc3)O2)CC1 | -41.1 |
| CC(OC(=O)/C=C/c1ccc(Br)cc1)C(=O)N1CCOCC1 (centres unmarked) | -10.8 |
| O=C(NCCC(=O)N(CCc1ccccc1)Cc1ccccc1)c1ccccc1Cl | -72.9 |
| CCCc1cc(NCCCn2ccnc2)n2nc(C)c(-c3ccccc3)c2n1 | -74.9 |
| O=C1NCCN1CCNS(=O)(=O)c1cc(C(F)(F)F)cc(C(F)(F)F)c1 | 17.2 |
| O=C(Nc1ccc(OC(F)F)c(Cl)c1)c1cccc(OC(F)F)c1 | -61.7 |
| CC1CCN(CC(O)COc2ccc(F)cc2)CC1 (centres unmarked) | -37.7 |
| CC1CCCN(C(=O)CSc2nnc(-c3ccncc3)n2C)C1 (centres unmarked) | 45.9 |

| Structure (SMILES) | hERG current change (%, negative = inhibition) at 10uM [%] |
| --- | --- |
| CN1CCN(c2ccc(C(N)=O)cc2N)CC1 | 6.81 |
| Cl.O=C(c1ccco1)N1CCN(C(c2ccc(F)cc2)c2nnnn2Cc2cccs2)CC1 (centres unmarked) | -57 |
| O=C(Cc1cccc(C(F)(F)F)c1)OCC(=O)N1CCN(S(=O)(=O)c2ccc(Cl)cc2)CC1 | -6.07 |
| CCOC(=O)C1CCN(C(C)C(=O)c2c[nH]c3ccccc23)CC1 (centres unmarked) | -42.2 |
| COc1ccc(C2CC(=O)C=C(NCC3CCCO3)C2)cc1 (centres unmarked) | -9.1 |
| CCN(CC)S(=O)(=O)c1ccc(-c2nnc(SCC(C)=O)o2)cc1 | -8.48 |
| O=C(CSc1nc(Nc2ccccc2)nc(N2CCOCC2)n1)N1CCCC1 | -60.4 |
| Cc1cccc(-c2nnc(SCc3ccc(C#N)cc3)n2Cc2ccco2)c1 | -89 |
| C=CCNC(=S)NNC(=O)CCC(O)CCCCC (centres unmarked) | 16.4 |
| CCCn1nc(C(=O)NNC(=O)CCOc2ccccc2OCC)c2ccccc2c1=O | -21.8 |
| C=CCc1ccccc1OCC(O)CN1CCOCC1 (centres unmarked) | 13.1 |
| Cc1nnc(C)n1/N=C/c1ccc(-c2ccccc2Cl)o1 | -11.3 |
| CCOC(=O)C1(Cc2ccccc2)CCN(C2Cc3ccccc3C2)CC1 | -66.4 |
| CCOC(=O)c1cc(C#N)c(C)nc1N(CC)CC | -3.53 |
| CCCCCCCn1c(=O)c(C(=O)OC)c(N)c2ccccc21 | -9 |
| CC1CN(CC(O)COC(c2ccc(Cl)cc2)c2ccc(Cl)cc2)CC(C)O1.Cl (centres unmarked) | -71.9 |
| COc1cc(/C=N/NC(=O)c2ccc(Cl)cc2)ccc1OCC(=O)N1CC(C)OC(C)C1 (centres unmarked) | -18.3 |
| CN(CCOc1ccc(F)cc1)Cc1ccccc1.O=C(O)C(=O)O | -23.3 |
| CCCCCCCNC(=O)C1(CC2CC(c3cccc(Br)c3)=NO2)CCN(C(=O)C2(C)CC2)CC1 (centres unmarked) | -26 |
| O=[N+]([O-])c1ccc(S(=O)(=O)N(CC(O)CN2CCCCC2)c2ccccc2)cc1 (centres unmarked) | -80.9 |
| CC(=O)c1cc(CN2CCN(Cc3ccc(C)cc3)C(CCO)C2)cs1 (centres unmarked) | -55 |
| O=C(NNC1CC(=O)N(c2ccc3c(c2)OCCO3)C1=O)c1ccc(Cl)cc1 (centres unmarked) | 10.1 |

| Structure (SMILES) | hERG current change (%, negative = inhibition) at 10uM [%] |
| --- | --- |
| Cc1cc(/C(=N/O)C(C)(C)NO)ccc1Cl | 5.73 |
| O=C(CN1C(=O)c2ccc([N+](=O)[O-])cc2C1=O)NCc1ccco1 | 12.4 |
| CCOc1cc(N2CCOCC2)c(OCC)cc1NC(=O)COC(=O)c1cc2ccccc2cc1O | -11.7 |
| Cc1ccc(-c2noc(CCC(=O)Nc3ccccc3N3CCN(C)CC3)n2)cc1 | -33.7 |
| CC(OC(=O)c1ccc(F)c(S(=O)(=O)N2CCOCC2)c1)C(=O)NCC1CCCCC1 (centres unmarked) | 1.84 |
| O=c1c(Cl)c(N2CCOCC2)cnn1-c1ncc(C(F)(F)F)cc1Cl | 5.44 |
| Cc1ccc(OCc2n[nH]c(=S)n2C2CCCCC2)cc1 | 21 |
| O=c1[nH]c([N+](=O)[O-])nn1C(c1ccccc1)c1ccccc1 | -13.7 |
| COc1ccc(-c2csc(N(C)C(=O)c3cccs3)n2)cc1 | -0.276 |
| Cc1ccc(C(c2nnnn2CC2CCCO2)N2CCN(C(=O)c3ccco3)CC2)cc1 (centres unmarked) | -4.13 |
| O=C(Cc1ccc(Cl)c(Cl)c1)OCC(=O)c1ccc[nH]1 | -24.9 |
| Cc1ccc(S(=O)(=O)N2CCC(C(=O)NCCN3CCOCC3)CC2)cc1C | 8.7 |
| CN(C)c1cc[n+](CC(=O)Nc2cc(C(F)(F)F)ccc2Cl)cc1.[Cl-] | 7.63 |
| Cc1cccc(C)c1C(=NCCN(C)C)c1ccccc1.Cl | -41.3 |
| Cc1c(Cl)cccc1NC(=S)NCCc1ccccn1 | 9.25 |
| Cc1cc(NC(=O)c2ccc(Cl)cc2)cc(C)c1OCC(=O)N1CCOCC1 | -52.4 |
| Cc1cc(Br)ccc1NC(=O)CN(C)C(=O)C1CCN(C(=O)c2ccc(F)cc2)CC1 | -65.1 |
| COC(=O)Cc1c[nH]c2cccc(OCC(O)CN(Cc3ccccc3)C(C)C)c12.O=C(O)c1ccccc1O (centres unmarked) | -63 |
| Clc1ccc2c(N3CCOCC3)ccnc2c1 | -17.1 |
| COc1cc(/C=N/N=C(N)N)ccc1OCc1ccc(Cl)cc1 | -50.5 |
| c1ccc(Cc2nn3c(-c4ccncc4)nnc3s2)cc1 | -38.6 |
| COc1ccc(O)c(-c2cc(-c3ccccc3[N+](=O)[O-])[nH]n2)c1 | -11.7 |

| Structure (SMILES) | hERG current change (%, negative = inhibition) at 10uM [%] |
| --- | --- |
| COc1cc(SC)ccc1C(=O)N1CCN(c2ccccc2OC)CC1 | -24.5 |
| Cc1cccc(NC(=S)NNC(=O)c2csc(C(C)C)c2)c1 | 2.52 |
| Cc1ccc(Cl)cc1Nc1nc(-c2sc(NC(=O)c3ccco3)nc2C)cs1 | 3.48 |
| COc1cccc(NC(=O)CN(C)C(=O)CSCc2nc3scc(-c4cccs4)c3c(=O)[nH]2)c1 | -16.2 |
| CC/C(=N\Nc1ccc([N+](=O)[O-])cc1[N+](=O)[O-])c1ccc(O)cc1 | 21.7 |
| CN1C(C(=O)NCc2ccc(OC(F)(F)F)cc2)CC2Cn3c(nc4ccccc43)C21 (centres unmarked) | -78.7 |
| COc1ccc(-c2cc(-c3ccc(OC)cc3)c(C#N)c(SC)n2)cc1 | 5.38 |
| COc1ccc(C(=O)N/C(=C\c2ccc3c(c2)OCO3)C(=O)Nc2ccc(C(=O)O)cc2)cc1 | 17.8 |
| COc1ccccc1NC(=O)C1=C(C)Nc2nnnn2C1c1cc(Br)ccc1OC (centres unmarked) | -0.22 |
| O=C1N=C(N2CCN(Cc3ccccc3)CC2)S/C1=C/c1cccs1 | -41.1 |
| Cc1cc(C(=O)N/N=C/c2ccc(Cl)c([N+](=O)[O-])c2)c(C)n1-c1ccc(F)cc1 | -2.41 |
| COc1ccc(NC(=O)c2cc(-c3ccccn3)nc3ccccc23)cc1S(=O)(=O)N(C)C | -16.6 |
| Cc1ccc(OC(C)C(=O)N2CC(=O)Nc3ccccc32)cc1 (centres unmarked) | -67.7 |
| CC1(C)CC(=O)C(C=NCC2CCN(C(=O)Nc3ccc(Cl)c(Cl)c3)CC2)=C(O)C1 | -23.8 |
| COC(=O)CCc1sc(NC2CCCCC2)nc1-c1ccc(OC)cc1 | 8.55 |
| Cl.O=C(CN1CCCC1)Nc1ccc(OC(F)(F)F)cc1 | -41.1 |
| Cc1cc(NS(C)(=O)=O)c(=O)n(Cc2c(F)cccc2Cl)c1 | 8.86 |
| CN(C)CCN(C(=O)c1cccc(N2C(=O)CCC2=O)c1)c1nc2ccc(Br)cc2s1.Cl | -48.7 |
| CCN(CC(=O)Nc1ccc(NC(C)=O)cc1)C(=O)CCCSc1nc2ccccc2[nH]1 | -0.716 |
| Cc1cc(C)nc(Nc2ncn[nH]2)n1 | -73.3 |
